The structures appear in SMILES notation. Records with an inconclusive call do not appear. Calls of active or inactive are those of the source. Calls follow the shape of the dose curve; as a rule, active = well fitted cell-killing curve with a large enough effect; inconclusive = small, poorly fitted or top-dose-only effect; inactive = flat fitted curve, though single readings scatter.
% is scaled to controls: 0 for no effect and ±100 for the full control effect; potency is read from the fitted curve at half-maximal effect.

A short description of this experiment: Cellular viability qHTS for adrenocortical cancer (ACC) cell line SW-13 (AID 1963989). Also: nearly all actives have a fitted effect of over 65% in size.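 As to activity (max response): cells grown in serum-free medium with ITS supplement.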 The note with it: SW-13 ACC cells viability, CellTiter-Glo, 48 h; activity (max response): hits give low values. The gist of the method:
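Compound titrations (up to 46 uM final, in DMSO) were applied to SW-13 cells for 48 h at 37C/5% CO2. Reading used CellTiter-Glo after 20 min at room temperature; fitted curves yielded IC50 and efficacy.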
Background: In qHTS, concentration-response curves come from the screen itself.
With `C[C@H]1CC2[C@@H]3CCC4=CC(=O)C=C[C@]4(C)[C@@]3(F)[C@@H](O)C[C@]2(C)[C@@]1(O)C(=O)CO` (stereo not given in full), the activity (max response) was -7.86% (inactive). On to `Cc1cc(Nc2cc(N)ncn2)c(=O)n2c1C(=O)NC21CCCCC1`, for which the activity (max response) is 0.221% (inactive). Consider `C/C(O)=C(\C#N)C(=O)Nc1ccc(C(F)(F)F)cc1`, for which the activity (max response) was -8.43% (inactive).

Turning to `COc1cc2c3c(n(CCCNCCO)c(=O)c2cc1OC)-c1cc2c(cc1C3=O)OCO2`, the Potency is 0.447 µM (active). For the molecule `CC(=O)OCC(=O)[C@H]1CC[C@H]2[C@@H]3CCC4=CC(=O)CC[C@]4(C)[C@H]3CC[C@]12C`, the activity (max response) is 2.66% (inactive). On the same count and under the same terms, to `CCc1c(C)[nH]c2c1C(=O)C(CN1CCOCC1)CC2` (stereo not given) belongs 7.75% (inactive). Regarding `O=C(O)CNC(=O)c1nc(Cl)c2ccccc2c1O`, the activity (max response) is 8.31% (inactive).

On to `C[C@@H](O[C@H]1OCCN(Cc2n[nH]c(=O)[nH]2)[C@H]1c1ccc(F)cc1)c1cc(C(F)(F)F)cc(C(F)(F)F)c1`, for which the Potency was 18.4 µM (active). Still for that read-out and setting: to `CCCC(C(=O)OCCN(CC)CC)(c1ccccc1)c1ccccc1` belongs 20.6 µM (active). As for `OC1CCC([C@H](O)C[C@H]2c3c(F)cccc3-c3cncn32)CC1` (stereo not given in full), the activity (max response) is -0.756% (inactive). In the case of `COc1cc2c(NC3CCN(C4CCCCC4)CC3)nc(N3CCCN(C(C)C)CC3)nc2cc1OCCCN1CCCCC1`, the Potency is 3.16 µM (active). Regarding `COc1cc2c(cc1OC)C(=O)C(CC1CCN(Cc3ccccc3)CC1)C2` (stereo not given), the activity (max response) is -16.2% (inactive). On the same count and under the same terms, to `CCOc1ccccc1O[C@H](c1ccccc1)[C@H]1CNCCO1` belongs -2.45% (inactive); to `CCC(=O)c1c(O)cc(O)cc1O`, -1.99% (inactive).

In the case of `CONC(=O)Nc1ccc(-c2sc3c(c2CN(C)C)c(=O)n(-c2ccc(OC)nn2)c(=O)n3Cc2c(F)cccc2F)cc1`, the activity (max response) was -5.64% (inactive). With `Cc1cc(O)c2c(O)c3c(O)cccc3cc2c1`, the activity (max response) is -2.49% (inactive). On to `CCCCCC=CCC=CCCCCCCCC(=O)OCC`, for which the activity (max response) is -4.47% (inactive).

In the case of `O=C(CCN1CCN2CCCC2C1)N1c2ccccc2Sc2ccc(Cl)cc21` (stereo not given), the activity (max response) is -13.8% (inactive). For `c1ccc(-c2ccc(C(c3ccccc3)n3ccnc3)cc2)cc1` (stereo not given), the Potency was 18.4 µM (active). In the case of `CC(C)n1c(/C=C/[C@@H](O)C[C@@H](O)CC(=O)O)c(-c2ccc(F)cc2)c2ccccc21`, the activity (max response) is 5.25% (inactive). For the molecule `C=CC(=O)Nc1ccc(F)c(-c2ncnc3[nH]cc(C(=O)OCC)c23)c1`, the Potency is 22.4 µM (active).

Regarding `CCCCCOc1ccc(C2SC(=O)NC2=O)cc1OCC` (stereo not given), the activity (max response) is -6.25% (inactive). On the same count and under the same terms, as for `C[C@@H](Nc1cc(F)cc(F)c1)c1cc(C(=O)N(C)C)cc2c(=O)cc(N3CCOCC3)oc12`, the figure is -10.8% (inactive). On the same count and under the same terms, to `O=C(O)CNC(=O)c1ncc(-c2cccc(Cl)c2)cc1O` belongs 5.73% (inactive); to `CCCc1c(OCCCOc2ccc(OCC(=O)O)cc2)ccc(C(C)=O)c1O`, -13.7% (inactive).

As for `CCOc1ccc2nc(S(N)(=O)=O)sc2c1`, the activity (max response) is -20.8% (inactive).

As for `CCCCC1C(=O)N(c2ccccc2)N(c2ccccc2)C1=O`, the activity (max response) was -21.3% (inactive). Still for that read-out and setting: as for `CCOC(=O)COc1ccc2c(C)c(CCN(CC)CC)c(=O)oc2c1Cl`, the figure is 0.298% (inactive).

`CCc1nn(CCCN2CCN(c3cccc(Cl)c3)CC2)c(=O)n1CCOc1ccccc1`: the Potency was 14.6 µM (active). Consider `COc1cc2c3c(n(CCCn4ccnc4)c(=O)c2cc1OC)-c1cc2c(cc1C3=O)OCO2`, for which the Potency was 0.0316 µM (active). `COc1ccc(Oc2cc(NCCC(F)(F)F)c3ncc(-c4ccc(C(=O)NC5CC5)c(C)c4)n3n2)c(F)c1F`: the activity (max response) is -17.7% (inactive). For `O=C(NC1CCN(CCc2c[nH]c3ccccc23)CC1)c1ccccc1`, the activity (max response) is -18.1% (inactive).

In the case of `C/C=C/CC(C)C(O)C1C(=O)NC(CC)C(=O)N(C)CC(=O)N(C)C(CC(C)C)C(=O)NC(C(C)C)C(=O)N(C)C(CC(C)C)C(=O)NC(C)C(=O)NC(C)C(=O)N(C)C(CC(C)C)C(=O)N(C)C(CC(C)C)C(=O)N(C)C(C(C)C)C(=O)N1C` (stereo not given), the activity (max response) is -11.5% (inactive). Still for that read-out and setting: to `Cc1nc(C2CCCCC2)c(-c2ccc(S(N)(=O)=O)c(F)c2)o1` belongs 16% (inactive). As for `Cc1cc(CC(=O)O)c(C)n1-c1ccc(Cl)cc1`, the activity (max response) was 4.84% (inactive). Consider `CC(CC1c2ccccc2CCc2ccccc21)CN(C)C` (stereo not given), for which the activity (max response) is -20.3% (inactive). Consider `COc1ccc2nc(NC(=O)Nc3ccccc3)sc2c1`, for which the activity (max response) was -20% (inactive).

In the case of `CC(=O)OCC1=C(C(=O)O)N2C(=O)[C@@H](NC(=O)CSc3ccncc3)[C@H]2SC1`, the activity (max response) is 10.5% (inactive).

Take `CC1Oc2cc(cnc2N)-c2c(nn(C)c2C#N)CN(C)C(=O)c2ccc(F)cc21` (stereo not given): the activity (max response) was -20% (inactive).

As to `Cn1ncc(NC(=O)c2nc(-c3c(F)cccc3F)sc2N)c1N1CC[C@@H](N)[C@H](F)CC1`, the Potency is 25.1 µM (active).

The values above are taken from PubChem BioAssay (NCATS).
